# According to the supplement of paper PMC6555819:
# Assays:
# Experiment in all cases: PBM binding z-score (relative to random genomic background probes); higher = stronger binding; sequences stand for … in GC…GCGATTGACAGCGTAGAATGAAGG
# [1] = system: RARb homodimer (NR concentration 270 nM)
# In short: (§1)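 On custom Agilent 4×180K arrays, double-stranded probes with 34-nt variable regions carried direct-repeat seeds, single-nucleotide variants, half-site ablations or random human genomic background. Ligand-free nuclear receptor dimers were applied for 1 h, and binding was read with antibodies against each partner (one per run). Binding z-scores come from regression-normalized fluorescence, with the random background probes as reference.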
# [2] = system: RARg:RXRa (NR concentration 270 nM, RXRa partner concentration 90 nM)
# In short: as §1
# [3] = system: RARg homodimer (NR concentration 270 nM)
# In short: as §1
# [4] = system: RXRa DBDmut IVT, anti-RXR (DBD mutation: RXRa K156A/R161A, NR concentration 90 nM)
# In short: as §1
# [5] = system: RXRa homodimer (NR concentration 180 nM)
# In short: as §1
# [6] = system: THRa:RXRa (NR concentration 90 nM, RXRa partner concentration 90 nM)
# In short: as §1
# [7] = system: THRa homodimer (NR concentration 90 nM)
# In short: as §1
# [8] = system: VDR homodimer (NR concentration 270 nM)
# In short: as §1
sequence,measurement,setting,value
CGAACTAGGTCACCAGGAGAGTGAAGAGGTTGGA,PBM binding z-score,[1],3.18
same,PBM binding z-score,[2],4.34
same,PBM binding z-score,[3],5.04
same,PBM binding z-score,[4],1.08
same,PBM binding z-score,[5],3.02
same,PBM binding z-score,[6],2.98
same,PBM binding z-score,[7],1.09
same,PBM binding z-score,[8],0.207
CCTTACGGGTCAGGAGGTTATAGCACGACGAGCG,PBM binding z-score,[1],3.15
same,PBM binding z-score,[2],4.9
same,PBM binding z-score,[3],4.22
same,PBM binding z-score,[4],-0.195
same,PBM binding z-score,[5],4.96
same,PBM binding z-score,[6],2.37
same,PBM binding z-score,[7],0.0139
same,PBM binding z-score,[8],0.418
ATATGTGGGTTAGGGTCATTCAGAAAGTAGGGAA,PBM binding z-score,[1],3.67
same,PBM binding z-score,[2],4.16
same,PBM binding z-score,[3],3.23
same,PBM binding z-score,[4],2.95
same,PBM binding z-score,[5],5.55
same,PBM binding z-score,[6],4.42
same,PBM binding z-score,[7],4.11
same,PBM binding z-score,[8],4.92
CGAACTAGTTCAAAGGACAGTGAAAGGCGACGTA,PBM binding z-score,[1],1.43
same,PBM binding z-score,[2],1.25
same,PBM binding z-score,[3],1.73
same,PBM binding z-score,[4],2.02
same,PBM binding z-score,[5],0.848
same,PBM binding z-score,[6],0.426
same,PBM binding z-score,[7],-0.6
same,PBM binding z-score,[8],0.808
CCAACTAGGTCACCAGGACAGTGAAGAGGTTGGA,PBM binding z-score,[1],3.74
same,PBM binding z-score,[2],4.53
same,PBM binding z-score,[3],5.37
same,PBM binding z-score,[4],1.24
same,PBM binding z-score,[5],3.51
same,PBM binding z-score,[6],3.37
same,PBM binding z-score,[7],1.89
same,PBM binding z-score,[8],0.883
TCGAGTAGGTTACGGGGGCTTTCAGGGATGAAGA,PBM binding z-score,[1],1.29
same,PBM binding z-score,[2],1.96
same,PBM binding z-score,[3],1.19
same,PBM binding z-score,[4],1.17
same,PBM binding z-score,[5],1.69
same,PBM binding z-score,[6],2.43
same,PBM binding z-score,[7],0.921
same,PBM binding z-score,[8],0.544
CGAACTAGGTCACCAGGACTGTGAAGAGGTTGGA,PBM binding z-score,[1],3.39
same,PBM binding z-score,[2],4.54
same,PBM binding z-score,[3],5.16
same,PBM binding z-score,[4],1.46
same,PBM binding z-score,[5],3.6
same,PBM binding z-score,[6],3.24
same,PBM binding z-score,[7],1.3
same,PBM binding z-score,[8],0.447
TGTCAGAGTTCAAAGGTAACGTAAGTATCCACAC,PBM binding z-score,[1],3.41
same,PBM binding z-score,[2],5.95
same,PBM binding z-score,[3],5.28
same,PBM binding z-score,[4],4.83
same,PBM binding z-score,[5],7.51
same,PBM binding z-score,[6],3.53
same,PBM binding z-score,[7],-0.159
same,PBM binding z-score,[8],5.41
CTTTGTAGGTTAAGGGGGTCATTCAGTTTGAAAG,PBM binding z-score,[1],3.99
same,PBM binding z-score,[2],5.28
same,PBM binding z-score,[3],4.16
same,PBM binding z-score,[4],2.79
same,PBM binding z-score,[5],6.08
same,PBM binding z-score,[6],3.97
same,PBM binding z-score,[7],2.08
same,PBM binding z-score,[8],5.68
CCTACTGGGCCGAGGTCATTGATCAGTCAAAGCA,PBM binding z-score,[1],3.3
same,PBM binding z-score,[2],4.27
same,PBM binding z-score,[3],3.11
same,PBM binding z-score,[4],1.96
same,PBM binding z-score,[5],4.68
same,PBM binding z-score,[6],3.52
same,PBM binding z-score,[7],2.67
same,PBM binding z-score,[8],4.32
CGAACTAGGTCACAAGGACAGTGAAGAGGTTGGA,PBM binding z-score,[1],3.36
same,PBM binding z-score,[2],4.24
same,PBM binding z-score,[3],4.8
same,PBM binding z-score,[4],1.32
same,PBM binding z-score,[5],3.1
same,PBM binding z-score,[6],3.33
same,PBM binding z-score,[7],1.7
same,PBM binding z-score,[8],0.816
ATCGAACGGTCGAGGTGAGTATAGAGAAAGGGAA,PBM binding z-score,[1],0.591
same,PBM binding z-score,[2],0.56
same,PBM binding z-score,[3],1.16
same,PBM binding z-score,[4],-0.533
same,PBM binding z-score,[5],0.211
same,PBM binding z-score,[6],1.06
same,PBM binding z-score,[7],0.0248
same,PBM binding z-score,[8],-0.386
CCGAGTAGGTTACGAGAGGGCATTCAGTGCGAAT,PBM binding z-score,[1],1.65
same,PBM binding z-score,[2],1.75
same,PBM binding z-score,[3],1.42
same,PBM binding z-score,[4],0.522
same,PBM binding z-score,[5],1.39
same,PBM binding z-score,[6],3.76
same,PBM binding z-score,[7],-0.738
same,PBM binding z-score,[8],2.06
CGAACTAGGTCAGCAGGACAGTGAAGAGGTTGGA,PBM binding z-score,[1],2.84
same,PBM binding z-score,[2],2.91
same,PBM binding z-score,[3],3.91
same,PBM binding z-score,[4],0.0956
same,PBM binding z-score,[5],1.51
same,PBM binding z-score,[6],2
same,PBM binding z-score,[7],0.264
same,PBM binding z-score,[8],-0.272
CCTACTGGGCCATTCAGAGGTCACTGATCATATG,PBM binding z-score,[1],4.51
same,PBM binding z-score,[2],4.5
same,PBM binding z-score,[3],3.57
same,PBM binding z-score,[4],0.354
same,PBM binding z-score,[5],3.71
same,PBM binding z-score,[6],3.48
same,PBM binding z-score,[7],1.72
same,PBM binding z-score,[8],1.85
CGAACAAGGTCAAAGGACAGTGAAAGGCGACGTA,PBM binding z-score,[1],3.95
same,PBM binding z-score,[2],5.92
same,PBM binding z-score,[3],5.92
same,PBM binding z-score,[4],3.59
same,PBM binding z-score,[5],5.76
same,PBM binding z-score,[6],3.57
same,PBM binding z-score,[7],1.54
same,PBM binding z-score,[8],2.26
TCTCGGAGGACACGAAAGGTCTGAGCTCGACATC,PBM binding z-score,[1],1.21
same,PBM binding z-score,[2],0.667
same,PBM binding z-score,[3],1.47
same,PBM binding z-score,[4],0.831
same,PBM binding z-score,[5],0.137
same,PBM binding z-score,[6],1.53
same,PBM binding z-score,[7],0.392
same,PBM binding z-score,[8],-0.266
CGAACTAGGTCAGAGCAGGACAGTGAAGGATGAT,PBM binding z-score,[1],1.84
same,PBM binding z-score,[2],2.48
same,PBM binding z-score,[3],3.25
same,PBM binding z-score,[4],0.613
same,PBM binding z-score,[5],1.11
same,PBM binding z-score,[6],4.2
same,PBM binding z-score,[7],0.0649
same,PBM binding z-score,[8],-0.21
TCGAGTAGGTTACGGGGGCATTCAGGGATGAAGA,PBM binding z-score,[1],2.45
same,PBM binding z-score,[2],3.55
same,PBM binding z-score,[3],2.61
same,PBM binding z-score,[4],1.79
same,PBM binding z-score,[5],2.77
same,PBM binding z-score,[6],3.81
same,PBM binding z-score,[7],1.25
same,PBM binding z-score,[8],2.57
CGAACTAGTTCAAGGACAGTGAATCTCCGCACGC,PBM binding z-score,[1],0.95
same,PBM binding z-score,[2],0.588
same,PBM binding z-score,[3],0.91
same,PBM binding z-score,[4],1.78
same,PBM binding z-score,[5],0.544
same,PBM binding z-score,[6],2.01
same,PBM binding z-score,[7],1.47
same,PBM binding z-score,[8],0.883
CGAACTAGCTCAAGGACAGTGAATCTCCGCACGC,PBM binding z-score,[1],0.214
same,PBM binding z-score,[2],-0.134
same,PBM binding z-score,[3],-0.141
same,PBM binding z-score,[4],0.392
same,PBM binding z-score,[5],-0.227
same,PBM binding z-score,[6],1.42
same,PBM binding z-score,[7],1.48
same,PBM binding z-score,[8],0.226
CTATGTAGGTTTAGGGGGTCATTCAGTTTGAAAG,PBM binding z-score,[1],3.42
same,PBM binding z-score,[2],4.23
same,PBM binding z-score,[3],3.14
same,PBM binding z-score,[4],2.35
same,PBM binding z-score,[5],4.8
same,PBM binding z-score,[6],3.52
same,PBM binding z-score,[7],1.9
same,PBM binding z-score,[8],5.35
ATTTGTAGGTTAGGGTCATTCAGAAAGTAGGGAA,PBM binding z-score,[1],3.88
same,PBM binding z-score,[2],4.4
same,PBM binding z-score,[3],3.72
same,PBM binding z-score,[4],2.82
same,PBM binding z-score,[5],5.6
same,PBM binding z-score,[6],4.17
same,PBM binding z-score,[7],3.71
same,PBM binding z-score,[8],4.56
CGAACTTGGTCACCAGGACAGTGAAGAGGTTGGA,PBM binding z-score,[1],1.06
same,PBM binding z-score,[2],0.959
same,PBM binding z-score,[3],1.47
same,PBM binding z-score,[4],-0.0208
same,PBM binding z-score,[5],0.727
same,PBM binding z-score,[6],1.63
same,PBM binding z-score,[7],0.644
same,PBM binding z-score,[8],-0.0725
AGAATGAGGTTAGCAAAGATCAGGGAAACGCTTG,PBM binding z-score,[1],0.446
same,PBM binding z-score,[2],0.938
same,PBM binding z-score,[3],0.899
same,PBM binding z-score,[4],0.105
same,PBM binding z-score,[5],1.23
same,PBM binding z-score,[6],1.8
same,PBM binding z-score,[7],0.173
same,PBM binding z-score,[8],-0.135
CCTAGTTGGTCAAGGTCACGCACGCTATAGGTAC,PBM binding z-score,[1],4.81
same,PBM binding z-score,[2],5.21
same,PBM binding z-score,[3],5.57
same,PBM binding z-score,[4],1.94
same,PBM binding z-score,[5],5.65
same,PBM binding z-score,[6],4.06
same,PBM binding z-score,[7],4.48
same,PBM binding z-score,[8],3.96
CGAACTAGGTCCCCAGGACAGTGAAGAGGTTGGA,PBM binding z-score,[1],-0.127
same,PBM binding z-score,[2],-0.281
same,PBM binding z-score,[3],-0.0988
same,PBM binding z-score,[4],-0.51
same,PBM binding z-score,[5],-0.31
same,PBM binding z-score,[6],0.965
same,PBM binding z-score,[7],0.258
same,PBM binding z-score,[8],-0.533
AATTCAGGGTCACTAGGCCAGAGTAGGTACGAAT,PBM binding z-score,[1],3.83
same,PBM binding z-score,[2],6.06
same,PBM binding z-score,[3],5.56
same,PBM binding z-score,[4],3.39
same,PBM binding z-score,[5],6.68
same,PBM binding z-score,[6],4
same,PBM binding z-score,[7],1.78
same,PBM binding z-score,[8],2.97
